Screening results as filed in PubChem.
This is a sample that favours compounds with a hit; in the whole collection about 2.3% have one here.
MEKK2mut PB1 HTS: signal of MEK5 binding to mutant human MEKK2 PB1 domain. bead flow cytometry, Alexa488-MEK5 binding to MEKK2 mutant. percent response, % at 10 µM. 0.35% of 290,000 active. AID 1530; in the data active means percent response above about 24%, passing the limit was not always enough
UBC13 polyUb: human UBC13 polyubiquitination inhibition; 0.47% of 330,000 active; P61088; inhibition, % at 20 µM; UBC13 polyubiquitin chain formation, TR-FRET; in the data active means inhibition above about 45%, passing the limit was not always enough
Target sequence (P61088 whole entry, looked up): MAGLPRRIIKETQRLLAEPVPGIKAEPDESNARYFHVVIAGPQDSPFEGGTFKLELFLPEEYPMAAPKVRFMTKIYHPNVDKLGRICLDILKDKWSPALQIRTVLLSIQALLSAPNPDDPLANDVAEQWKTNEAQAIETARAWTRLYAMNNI
MEKK3 PB1 HTS: raises or lowers MEK5 binding to the human MEKK3 PB1 domain | AID 1529 | bead-based flow cytometry, Alexa488-MEK5 binding to MEKK3; actives lie on both sides; 0 = blocked by unlabeled MEK5, 100 = vehicle | 1.4% of 290,000 active | Q99759 | binding response (% of control), % at 10 µM;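 active means binding response more than 3 SD above or below the average of its plate-row segment, actives on both sides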;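 further: Alexa488 bead fluorescence after subtracting the streptavidin-only scavenger bead signal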
MEKK2wt PB1 HTS: raises or lowers MEK5 binding to wildtype human MEKK2 PB1 domain; bead flow cytometry, Alexa488-MEK5 binding to MEKK2 WT; actives lie on both sides; binding response (% of control), % at 10 µM; 1.1% of 290,000 active; AID 1531; in the data active means binding response below about 67% or above about 130%
MEKK2wt confirm: raises or lowers MEK5 binding to wildtype human MEKK2, retest; AID 1892; shares compounds with MEKK3 PB1 HTS; 2.4% of 5,900 active; bead flow cytometry, Alexa488-MEK5 binding to MEKK2 WT; actives lie on both sides; binding response (% of control), % at 10 µM; in the data active means binding response below about 16% or above about 210%; inactive means in between
MEKK2mut confirm: signal of MEK5 binding to mutant human MEKK2, retest | shares compounds with MEKK3 PB1 HTS | percent response, % at 10 µM | 2% of 5,900 active | bead flow cytometry, Alexa488-MEK5 binding to MEKK2 mutant | AID 1893; in the data active means percent response mostly above about 71%, no sharp cut-off; inactive means mostly below about 38%;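 further: higher means compound restores mutant binding toward wildtype level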
MEKK3 confirm: MEKK3-MEK5 PB1 inhibition, single concentration confirmation; bead flow cytometry, Alexa488-MEK5 binding to MEKK3; active compounds read low; 1.8% of 5,900 active; shares compounds with MEKK3 PB1 HTS; binding response (% of control), % at 10 µM;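 active means binding response below 72% of control, or above a set upper limit, though filed actives all read lower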;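 further: 100% = DMSO only wells and 0% = binding blocked by excess unlabeled MEK5; lower values mean stronger disruption of MEK5 binding to MEKK3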
* marks the source's active call; other numbers are inactive results; [ ] = dose if it differs, or a comment.

What do the screens show for `CCCC1CCc2[nH]nc(C(=O)NN)c2C1` (centres undefined)?
UBC13 polyUb: -13

How did CN(C)CCCN(C(=O)/C=C/c1cccs1)c1nc2c(F)cccc2s1 do in these assays?
MEKK2mut PB1 HTS: 4; MEKK3 PB1 HTS: 109; MEKK2wt PB1 HTS: 132

What do the screens show for `CC(Oc1ccccc1)C(=O)Nc1nnc(S(=O)(=O)N(C)c2ccccc2)s1` (centres undefined)?
MEKK2mut PB1 HTS: 7; UBC13 polyUb: -5; MEKK3 PB1 HTS: 101; MEKK2wt PB1 HTS: 98

How did CCn1c(SCC(=O)N/N=C/C=C/c2ccco2)nnc1-c1ccccc1 do in these assays?
MEKK2mut PB1 HTS: 0; UBC13 polyUb: -5; MEKK3 PB1 HTS: 128*; MEKK2wt PB1 HTS: 106; MEKK2wt confirm: 103; MEKK2mut confirm: 4; MEKK3 confirm: 100

Results for COc1ccc(Cn2c(-c3ccco3)nc3c(c(=O)c4ccccc4n3C)c2=O)cc1 ?
MEKK2mut PB1 HTS: 28; UBC13 polyUb: 10; MEKK3 PB1 HTS: 136*; MEKK2wt PB1 HTS: 108; MEKK2wt confirm: 101; MEKK2mut confirm: 6; MEKK3 confirm: 106

How did Cc1ccnc(NS(=O)(=O)c2ccc(NC(=O)c3ccccc3F)cc2)n1 do in these assays?
MEKK2mut PB1 HTS: 2; UBC13 polyUb: -3; MEKK3 PB1 HTS: 105; MEKK2wt PB1 HTS: 103

How did C=COCCn1c(-c2nonc2N)nc2ccccc21 do in these assays?
MEKK2mut PB1 HTS: 9; UBC13 polyUb: -1; MEKK3 PB1 HTS: 122*; MEKK2wt PB1 HTS: 119; MEKK2wt confirm: 98; MEKK2mut confirm: 7; MEKK3 confirm: 102

How did CN(C)CCCN1C(=O)C(O)=C(C(=O)c2cccs2)C1c1cccc([N+](=O)[O-])c1 (centres undefined) do in these assays?
MEKK2mut PB1 HTS: -84; UBC13 polyUb: -8; MEKK3 PB1 HTS: 2.0*[inhibitor]; MEKK2wt PB1 HTS: 1.0*[inhibitor]; MEKK2wt confirm: 99; MEKK2mut confirm: 1; MEKK3 confirm: 102

How did CC1CC2=C(C(=O)O1)C(c1ccc(Cl)cc1)Nc1ccccc1N2 (centres undefined) do in these assays?
MEKK2mut PB1 HTS: -1; UBC13 polyUb: 1; MEKK3 PB1 HTS: 71*[inhibitor]; MEKK2wt PB1 HTS: 91; MEKK2wt confirm: 104; MEKK2mut confirm: 8; MEKK3 confirm: 104

How did CCN1C(=O)/C(=C/C=C2\C=CN(CC)c3ccccc32)SC1=S do in these assays?
MEKK2mut PB1 HTS: -6; MEKK3 PB1 HTS: 75*[inhibitor]; MEKK2wt PB1 HTS: 42*[inhibitor]; MEKK2wt confirm: 90; MEKK2mut confirm: -5; MEKK3 confirm: 102

How did CCOc1ccc2c(C)nc(NC3=NC(C)(C)C=C(C)N3)nc2c1 do in these assays?
MEKK2mut PB1 HTS: 10; UBC13 polyUb: 37; MEKK3 PB1 HTS: 103; MEKK2wt PB1 HTS: 128

How did Cc1ccc(-c2nn(-c3cc(N4CCNCC4)ccc3[N+](=O)[O-])c(=O)c3ccccc23)cc1 do in these assays?
MEKK2mut PB1 HTS: 15; UBC13 polyUb: 37; MEKK3 PB1 HTS: 99; MEKK2wt PB1 HTS: 145*; MEKK2wt confirm: 153; MEKK2mut confirm: 30; MEKK3 confirm: 109

What do the screens show for `c1ccc(CSc2ccc(-c3cccs3)nn2)cc1`?
MEKK2mut PB1 HTS: 1; UBC13 polyUb: 6; MEKK3 PB1 HTS: 129*; MEKK2wt PB1 HTS: 106; MEKK2wt confirm: 94; MEKK2mut confirm: -1; MEKK3 confirm: 92

Results for CC(=O)Nc1ccc(S(=O)(=O)NCc2ccc(C)cc2)cc1 ?
MEKK2mut PB1 HTS: 7; UBC13 polyUb: 8; MEKK3 PB1 HTS: 126*; MEKK2wt PB1 HTS: 122; MEKK2wt confirm: 97; MEKK2mut confirm: -3; MEKK3 confirm: 95

What do the screens show for `On1c(-c2ccccc2Cl)nc2ccccc21`?
MEKK2mut PB1 HTS: 0; UBC13 polyUb: 6; MEKK3 PB1 HTS: 132*; MEKK2wt PB1 HTS: 117; MEKK2wt confirm: 92; MEKK2mut confirm: -7; MEKK3 confirm: 100

Results for C=CCNC(=O)CN(c1ccc(OC)cc1OC)S(C)(=O)=O ?
MEKK2mut PB1 HTS: 7; UBC13 polyUb: -5; MEKK3 PB1 HTS: 127*; MEKK2wt PB1 HTS: 123; MEKK2wt confirm: 98; MEKK2mut confirm: -2; MEKK3 confirm: 100

What do the screens show for `O=C(CSCc1ccccc1)N=Nc1c(O)[nH]c2ccccc12`?
MEKK2mut PB1 HTS: -1; UBC13 polyUb: -5; MEKK3 PB1 HTS: 103; MEKK2wt PB1 HTS: 102

What do the screens show for `O=C(O)CCS(=O)(=O)Cc1ccccc1F`?
MEKK2mut PB1 HTS: -46; UBC13 polyUb: 4; MEKK3 PB1 HTS: 2.0*[inhibitor]; MEKK2wt PB1 HTS: 2.0*[inhibitor]; MEKK2wt confirm: 108; MEKK2mut confirm: 5; MEKK3 confirm: 105

How did C[n+]1c(-c2ccccc2)sc([S-])c1-c1ccccc1 do in these assays?
UBC13 polyUb: 1

Results for Cc1ccc(C(=O)CSc2nnc(-c3ccccc3)o2)cc1 ?
MEKK2mut PB1 HTS: -2; UBC13 polyUb: -2; MEKK3 PB1 HTS: 1.0*[inhibitor]; MEKK2wt PB1 HTS: -2.0*[inhibitor]; MEKK2wt confirm: 99; MEKK2mut confirm: 0; MEKK3 confirm: 103

What do the screens show for `Cc1ccc(NC(=O)c2cc(S(=O)(=O)N3CCOCC3)c(Br)s2)cc1`?
MEKK2mut PB1 HTS: 4; UBC13 polyUb: -4; MEKK3 PB1 HTS: 104; MEKK2wt PB1 HTS: 104

What do the screens show for `CN(C)c1ccccc1C(=O)N1CCCC(C(=O)c2ccc3ccccc3c2)C1` (centres undefined)?
MEKK2mut PB1 HTS: 0; UBC13 polyUb: 9; MEKK3 PB1 HTS: 100; MEKK2wt PB1 HTS: 100

How did Cc1ccc(CNC(=O)C(=O)NCCC2=CCCCC2)cc1 do in these assays?
MEKK2mut PB1 HTS: 3; UBC13 polyUb: -9; MEKK3 PB1 HTS: 72*[inhibitor]; MEKK2wt PB1 HTS: 99; MEKK2wt confirm: 101; MEKK2mut confirm: -6; MEKK3 confirm: 103

Results for O=C(O)c1cc(Cl)c2c(c1)OCO2 ?
MEKK2mut PB1 HTS: 12; UBC13 polyUb: 1; MEKK3 PB1 HTS: 105; MEKK2wt PB1 HTS: 111

How did CCOc1ccc(OCC(=O)Nc2ccc(OC)cc2[N+](=O)[O-])cc1 do in these assays?
MEKK2mut PB1 HTS: -22; UBC13 polyUb: 7; MEKK3 PB1 HTS: 37*[inhibitor]; MEKK2wt PB1 HTS: 51; MEKK2wt confirm: 101; MEKK2mut confirm: 1; MEKK3 confirm: 101
